In article PMC5540273 (PLoS ONE, 2017):

Tests used:
Conditions in all cases: concentration: 1 μM,replicates: in singlicate; n = 1
BMX = test system: BMX
BRAF = test system: BRAF
BRK = test system: T1, BRK
T1 construct: gene PTK6

BRSK1 = test system: BRSK1
BRSK2 = test system: BRSK2
BTK = test system: BTK
BUB1 = test system: BUB1
CAMK1B = test system: CAMK1B
CAMK1D = test system: CAMK1D
CAMK1G = test system: CAMK1G
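Note: KINOMEscan kinase panel screen.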

Row | SMILES | %Inh (BMX) | %Inh (BRAF) | %Inh (BRK) | %Inh (BRSK1) | %Inh (BRSK2) | %Inh (BTK) | %Inh (BUB1) | %Inh (CAMK1B) | %Inh (CAMK1D) | %Inh (CAMK1G)
1 | COc1cccc(CNC(=O)NC2CCN(c3ccnc(Nc4cc(OC)c(OC)c(OC)c4)n3)C2)c1 (stereo not shown) [GSK1379765] | 23% | 0% | 34% | 0% | 0% | 42% | 81% | 35% | 17% | 0%
2 | Cc1ccc(Nc2ccnc(Nc3ccc4c(c3)CS(=O)(=O)C4)n2)cc1O.Cl [GW579362] | 80% | 77% | 95% | 10% | 3% | 100% | 99.3% | 31% | 38% | 34%
3 | CN(c1ccc2c(c1)nc(NCc1ccc(F)cc1)n2C)c1ccnc(Nc2ccc(CS(C)(=O)=O)cc2)n1.Cl [GW813244] | 16% | 96.8% | 88% | 0% | 0% | 0% | 50% | 0% | 0% | 22%
4 | C[C@@H](Oc1cc(-n2cnc3ccc(-c4ccncc4)cc32)sc1C(N)=O)c1ccccc1Cl [GSK483724] | 27% | 8% | 25% | 24% | 20% | 0% | 41% | 8% | 21% | 21%
5 | CN1CCN(CCCNc2nccc(-c3c(-c4ccc(F)cc4)nn4cc(C(N)=O)ccc34)n2)CC1 [GW622475] | 20% | 49% | 6% | 9% | 29% | 0% | 25% | 0% | 21% | 21%
6 | CCCC(=O)Nc1n[nH]c2ncccc12 [SB-601436] | 28% | 7% | 0% | 0% | 0% | 0% | 0% | 0% | 3% | 0%
7 | CC(=O)Nc1nc2cnc(Nc3cc(NC(=O)c4cccc(CC(C)(C)C#N)c4)ccc3C)nc2s1 | 9% | 99.9% | 0% | 23% | 14% | 51% | 30% | 0% | 8% | 0%
